The source of these data is PubChem BioAssay (EPA / NIEHS).

Inconclusive results are not listed. Active and inactive are the calls of the source. The calls were made as follows: active = hit-call score of the fitted dose curve at least 0.9, where 1 is the maximum; inconclusive = response in the unintended direction; inactive = score below 0.9.

This assay in a line: CLD_ACTIN_48hr: CellzDirect (CLD) Gene Expression Assay for Baseline Control (Actin) at 48 hours (AID 2283702). How it is done: CLD_48hr is a cell-based, multiplexed-readout assay that uses hepatocyte, a human liver primary cell, with measurements taken at 48 hours after chemical dosing in a 96-well plate.CLD_ACTIN_48hr is one of 16 assay component(s) measured or calculated from the CLD_48hr assay. It is designed to make measurements of mRNA induction, a form of inducible reporter, as detected with chemiluminescence signals by Quantitative Nuclease Protection Assay (qNPA) technology.Data from the assay component CLD_ACTIN_48hr was analyzed at the endpoint, CLD_ACTIN_48hr, in the positive analysis fitting direction relative to DMSO as the negative control and baseline of activity. Using a type of inducible reporter, gain-of-signal activity can be used to understand changes in the reporter gene as they relate to the gene ACTA1. Furthermore, this assay endpoint can be referred to as a secondary readout, because this assay has produced multiple assay endpoints where this one serves a background control function. To generalize the intended target to other relatable targets, this assay endpoint is annotated to the background measurement intended target family, where subfamily is baseline control.
Human hepatocyte cultures were treated daily for two consecutive days with fresh dosing solutions containing appropriate concentrations of the 320 ToxCast chemicals (chemical identities were blinded to CellzDirect and other ToxCast collaborators), vehicle control (0.2% DMSO), and positive control inducers as summarized in Table 1. Due to the large number of treatment groups and chemicals examined, the ToxCast chemicals were divided into two groups (spanning two independent cultures of hepatocytes from separate donor preparations (Hu778: ToxCast plates 1 and 2; Hu776: ToxCast plates 3 and 4). Each preparation of human hepatocyte cultures was treated with respective vehicle control, medium only control, set of six positive controls/reference chemicals for the five hepatic receptor pathways, and a subset of eight of the ToxCast chemicals (indoxacarb, pyrithiobac-sodium, norflurazon, cyhalofop-butyl, methomyl, thiram, acetochlor, and propiconazole). These replicate data, coupled with internal replicates designed within the blinded ToxCast chemical library, provided additional data to evaluate interindividual differences between hepatocyte preparations and their potential impact on chemical profiles.Cell morphology and integrity were evaluated using phase-contrast microscopy as an indicator of hepatocyte cell health (Tyson & Green, 1987). Cultures for each treatment group (i.e., media, vehicle [0.2% DMSO], positive control inducers [multiple concentrations], and the ToxCast chemicals [multiple concentrations]) were observed and cell morphology was assessed relative to vehicle control cultures at each harvest time point (0, 6, 24, or 48 h). […] Images were evaluated at the conclusion of the study to assess changes in cell integrity and account for the effects of chemical exposure on uncharacteristic changes in concentration-dependent gene expression profiles. The results from these determinations of apparent cytotoxicity were annotated (yes/no) alongside the corresponding qNPA data for reference.At the conclusion of each treatment period, hepatocyte cultures (96-well) were washed with 1 volume of HBSS, lysed by addition of 25 ul ArrayPlate lysis buffer (HTG, Tucson, AZ), and 70 ul/well of Denaturation Oil, denatured by incubation at 95C for 10 min, and frozen at approximately -70C until analysis by nuclease protection assay (qNPA) (Roberts et al., 2007). For qNPA analysis, cell lysates were thawed at 50C for approximately 30 min, qNPA probes were added, and samples were incubated at 95C for 10 min to begin the detection process by denaturing the target RNA, dissociating the duplexes and secondary structure hybridization. At the conclusion of the hybridization period, S1 nuclease reagent was added to each sample to digest all nonprotected nucleotides at 50C for 60-90 min. […]
In the case of `CCC(C)OC(=O)N1CCCCC1CCO` (stereo unspecified), the call was inactive. `CCOC(=O)C(C)Oc1ccc(Oc2nc3ccc(Cl)cc3o2)cc1` (stereo unspecified): the result was inactive. Take `COC(=O)c1ccc(I)cc1S(=O)(=O)NC(=O)Nc1nc(C)nc(OC)n1`: the compound was classed as inactive. The result for `COC(=O)c1c(Cl)nn(C)c1S(=O)(=O)NC(=O)Nc1nc(OC)cc(OC)n1` reads “inactive”. For `C#CCOC(=O)[C@@H](C)Oc1ccc(Oc2ncc(Cl)cc2F)cc1`, the compound was classed as inactive. The result for `COc1c(Cl)ccc(Cl)c1C(=O)O` reads “inactive”; that for `CCCN(CCC)C(=O)SCC`, “inactive”; that for `CCOC(=O)C(C)Oc1ccc(Oc2cnc3cc(Cl)ccc3n2)cc1` (stereo unspecified), “inactive”. For `CCCCOC(=O)C(C)Oc1ccc(Oc2ccc(C(F)(F)F)cn2)cc1` (stereo unspecified), the outcome was inactive.

As for `CCCOC(=O)c1ccc(C(=O)OCCC)nc1`, the outcome was inactive.

Take `CCOC(=O)COc1cc(-n2ncc(C(F)(F)F)c(C)c2=O)c(F)cc1Cl`: the compound was classed as inactive.

Turning to `CCOC(=O)[C@H](C)Oc1ccc(Oc2nc3ccc(Cl)cc3o2)cc1`, the call was inactive.

On to `CCC(O)=C1C(=O)CC(C(=O)O)CC1=O` (stereo unspecified), for which the compound was called inactive. The result for `CCCOC(=O)NCCCN(C)C` reads “inactive”; that for `CCSC(=O)N(CC(C)C)CC(C)C`, “inactive”; that for `Cc1nn(C)c(Oc2ccccc2)c1C=NOCc1ccc(C(=O)OC(C)(C)C)cc1`, “inactive”.

In the case of `Oc1ccc(C(c2ccc(O)cc2)C(Cl)(Cl)Cl)cc1`, the compound was classed as inactive.

Turning to `CCCCCOC(=O)COc1cc(N2C(=O)C3=C(CCCC3)C2=O)c(F)cc1Cl`, the outcome was inactive. The entry for `CCNc1nc(N)nc(Cl)n1` is “inactive”; for `S=C([S-])NCCNC(=S)[S-].[Mn+2]` it is “inactive”; for `COC(=O)c1ccccc1S(=O)(=O)NC(=O)Nc1nc(OC(F)F)cc(OC(F)F)n1` it is “inactive”. The result for `N#CSCSc1nc2ccccc2s1` reads “inactive”. The entry for `C=CCOC(Cn1ccnc1)c1ccc(Cl)cc1Cl` (stereo unspecified) is “inactive”; for `O=C(O)C1(C(=O)Nc2ccc(Cl)cc2Cl)CC1` it is “inactive”; for `CC1(C)C(C=C(Cl)Cl)C1C(=O)OCc1cccc(Oc2ccccc2)c1` (stereo unspecified) it is “inactive”. As for `CSC(=O)c1cccc2nnsc12`, the compound was called inactive. The entry for `CC(C)(c1ccc(O)cc1)c1ccc(O)cc1` is “inactive”; for `COC(=O)c1ccc(CNS(C)(=O)=O)cc1S(=O)(=O)NC(=O)Nc1nc(OC)cc(OC)n1` it is “inactive”; for `OB(O)O` it is “inactive”.

As to `COC(=O)c1ccccc1C(=O)O`, the compound was classed as inactive. The entry for `COCCO` is “inactive”.
